{"source": "the supplement of paper PMC8728848", "binders": {"B1": {"name": "GST-Gap1 (Streptococcus parasanguinis), A1C3L5 (protein)", "chain": "MFYFVPSWYNGQRQWYYDTPWWFRVKNRMTFDDSVNQVKMFLQGQEEIGLMILNYQPQLRYFLHKQNIFGIYYWSFFDDIQNITRSYTKIIHLKDLNWPEGCEFLYSPFAVVVRLKGEIFAIVNYAEDGNLHSVSFQKNGKVTKDYIFDDRGFLSSILYYDIDERPLYQDYLNINGVWQVREFLKKENDPTPILMINDFSDQTFSKKYYNGWEELIKERLAIFQNNHVENEDVFVLASDTQHNQLVSSIFKEHRKIYSFFGNRFNLENLGQDRISINDATFLVVDTEKNEELLRKTCENLVFKSIPIVRLSPFDSRLRLGHSQTVKEQIIYFHIDNIELDELYSVIAIILELMTLHLDIELRIVTFRQDFQLDLLKTWIIDFIKTNHFEDLLFKQISEGENEIEDEGEIELSRIAMECFTNENQIIKCLDTARLVIDLGIEPDLYTQIASISAGIPQINRVSSDYVIHQKNGLVISDISKLSSAIEFYFDGLFNWNEALIYAVRKMSDYTSGKILKQWKGMLKKK"}}, "test_in_all_cases": "glycan array binding signal (z-score within array); higher = stronger binding", "settings_in_all_cases": "glycan notation: IUPAC condensed, linker removed", "key": {"[1]": {"target": "GalNAc(b1-3)Gal(a1-4)Gal(b1-4)GlcNAc", "procedure,_shortened": "(§1)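 Negative Z-scores can be read as non-binding. The Z-score is calculated within each array and then averaged across arrays of one protein sequence at different concentrations or buffers and across linkers. Arrays, 3228 in all, were curated from the Consortium for Functional Glycomics database and kept only where the protein sequence was available.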"}, "GalNAc(b1-4)GlcNAc": {"target": "GalNAc(b1-4)GlcNAc", "procedure,_shortened": "as §1"}, "GlcA(b1-3)GlcNAc": {"target": "GlcA(b1-3)GlcNAc", "procedure,_shortened": "as §1"}, "[2]": {"target": "GlcNAc(b1-3)Gal(b1-4)GlcNAc(b1-2)Man(a1-3)[GlcNAc(b1-3)Gal(b1-4)GlcNAc(b1-2)Man(a1-6)]Man(b1-4)GlcNAc(b1-4)GlcNAc", "procedure,_shortened": "as §1"}, "[3]": {"target": "GlcNAc(b1-3)Gal(b1-4)GlcNAc(b1-3)Gal(b1-4)GlcNAc(b1-3)Gal(b1-4)GlcNAc(b1-2)Man(a1-3)[GlcNAc(b1-3)Gal(b1-4)GlcNAc(b1-3)Gal(b1-4)GlcNAc(b1-3)Gal(b1-4)GlcNAc(b1-2)Man(a1-6)]Man(b1-4)GlcNAc(b1-4)[Fuc(a1-6)]GlcNAc", "procedure,_shortened": "as §1"}, "[4]": {"target": "GlcNAc(b1-3)Gal(b1-4)GlcNAc(b1-3)Gal(b1-4)GlcNAc(b1-3)Gal(b1-4)GlcNAc(b1-3)Gal(b1-4)GlcNAc(b1-2)Man(a1-3)[GlcNAc(b1-3)Gal(b1-4)GlcNAc(b1-3)Gal(b1-4)GlcNAc(b1-3)Gal(b1-4)GlcNAc(b1-3)Gal(b1-4)GlcNAc(b1-2)Man(a1-6)]Man(b1-4)GlcNAc(b1-4)GlcNAc", "procedure,_shortened": "as §1"}, "[5]": {"target": "GlcNAc(b1-3)Gal(b1-4)GlcNAc(b1-3)Gal(b1-4)GlcNAc(b1-3)Gal(b1-4)GlcNAc(b1-3)Gal(b1-4)GlcNAc(b1-2)Man(a1-3)[GlcNAc(b1-3)Gal(b1-4)GlcNAc(b1-3)Gal(b1-4)GlcNAc(b1-3)Gal(b1-4)GlcNAc(b1-3)Gal(b1-4)GlcNAc(b1-2)Man(a1-6)]Man(b1-4)GlcNAc(b1-4)[Fuc(a1-6)]GlcNAc", "procedure,_shortened": "as §1"}, "[6]": {"target": "GlcNAc(b1-3)Gal(b1-4)GlcNAc(b1-3)Gal(b1-4)GlcNAc(b1-3)Gal(b1-4)GlcNAc(b1-3)Gal(b1-4)GlcNAc(b1-2)[GlcNAc(b1-3)Gal(b1-4)GlcNAc(b1-3)Gal(b1-4)GlcNAc(b1-3)Gal(b1-4)GlcNAc(b1-3)Gal(b1-4)GlcNAc(b1-6)]Man(a1-6)[GlcNAc(b1-3)Gal(b1-4)GlcNAc(b1-3)Gal(b1-4)GlcNAc(b1-3)Gal(b1-4)GlcNAc(b1-3)Gal(b1-4)GlcNAc(b1-2)Man(a1-3)]Man(b1-4)GlcNAc(b1-4)[Fuc(a1-6)]GlcNAc", "procedure,_shortened": "as §1"}, "GlcNAc(b1-3)Man": {"target": "GlcNAc(b1-3)Man", "procedure,_shortened": "as §1"}, "MurNAc(b1-4)GlcNAc": {"target": "MurNAc(b1-4)GlcNAc", "procedure,_shortened": "as §1"}, "[7]": {"target": "Neu5Ac(a2-3)Gal(b1-3)GalNAc(b1-4)[Neu5Ac(a2-8)Neu5Ac(a2-3)]Gal(b1-4)Glc", "procedure,_shortened": "as §1"}, "[8]": {"target": "Neu5Ac(a2-3)Gal(b1-4)GlcNAc(b1-2)Man(a1-3)[Neu5Ac(a2-3)Gal(b1-4)GlcNAc(b1-2)Man(a1-6)]Man(b1-4)GlcNAc(b1-4)GlcNAc", "procedure,_shortened": "as §1"}, "[9]": {"target": "Neu5Ac(a2-3)Gal(b1-4)GlcNAc(b1-3)Gal(b1-4)GlcNAc(b1-2)Man(a1-3)[Neu5Ac(a2-3)Gal(b1-4)GlcNAc(b1-3)Gal(b1-4)GlcNAc(b1-2)Man(a1-6)]Man(b1-4)GlcNAc(b1-4)GlcNAc", "procedure,_shortened": "as §1"}, "[10]": {"target": "Neu5Ac(a2-3)Gal(b1-4)GlcNAc(b1-3)Gal(b1-4)GlcNAc(b1-3)Gal(b1-4)GlcNAc(b1-2)Man(a1-3)[Neu5Ac(a2-3)Gal(b1-4)GlcNAc(b1-3)Gal(b1-4)GlcNAc(b1-3)Gal(b1-4)GlcNAc(b1-2)Man(a1-6)]GalNAc", "procedure,_shortened": "as §1"}, "[11]": {"target": "Neu5Ac(a2-3)Gal(b1-4)GlcNAc(b1-3)Gal(b1-4)GlcNAc(b1-6)[Gal(b1-3)]GalNAc", "procedure,_shortened": "as §1"}, "[12]": {"target": "Neu5Ac(a2-3)Gal(b1-4)[Fuc(a1-3)]GlcNAc(b1-6)[Gal(b1-3)]GalNAc", "procedure,_shortened": "as §1"}, "[13]": {"target": "Neu5Ac(a2-6)Gal(b1-4)GlcNAc(b1-2)Man(a1-3)[GlcNAc(b1-2)Man(a1-6)]Man(b1-4)GlcNAc(b1-4)GlcNAc", "procedure,_shortened": "as §1"}, "[14]": {"target": "Neu5Ac(a2-6)Gal(b1-4)GlcNAc(b1-2)Man(a1-3)[Neu5Ac(a2-3)Gal(b1-4)GlcNAc(b1-2)Man(a1-6)]Man(b1-4)GlcNAc(b1-4)GlcNAc", "procedure,_shortened": "as §1"}, "[15]": {"target": "Neu5Ac(a2-6)Gal(b1-4)GlcNAc(b1-2)[Neu5Ac(a2-6)Gal(b1-4)GlcNAc(b1-4)]Man(a1-3)[GlcNAc(b1-4)][Neu5Ac(a2-6)Gal(b1-4)GlcNAc(b1-2)[Neu5Ac(a2-6)Gal(b1-4)GlcNAc(b1-6)]Man(a1-6)]Man(b1-4)GlcNAc(b1-4)GlcNAc", "procedure,_shortened": "as §1"}, "[16]": {"target": "Neu5Ac(a2-6)Gal(b1-4)GlcNAc(b1-3)Gal(b1-4)GlcNAc(b1-3)Gal(b1-4)GlcNAc(b1-2)Man(a1-3)[Neu5Ac(a2-6)Gal(b1-4)GlcNAc(b1-3)Gal(b1-4)GlcNAc(b1-3)Gal(b1-4)GlcNAc(b1-2)Man(a1-6)]GalNAc", "procedure,_shortened": "as §1"}, "[17]": {"target": "Neu5Ac(a2-6)Gal(b1-4)GlcNAc6S", "procedure,_shortened": "as §1"}, "[18]": {"target": "Neu5Ac(a2-6)GalNAc(b1-4)GlcNAc6S", "procedure,_shortened": "as §1"}, "[19]": {"target": "Neu5Gc(a2-8)Neu5Ac(a2-3)Gal(b1-4)GlcNAc", "procedure,_shortened": "as §1"}}, "note": "Only a selection was taken, and the strongest signals are over-represented in it overall."}
{"binder": "B1", "values": [{"measurement": "glycan array binding signal (z-score)", "setting": "[1]", "value": 0.159}, {"measurement": "glycan array binding signal (z-score)", "setting": "GalNAc(b1-4)GlcNAc", "value": -0.452}, {"measurement": "glycan array binding signal (z-score)", "setting": "GlcA(b1-3)GlcNAc", "value": 5.69}, {"measurement": "glycan array binding signal (z-score)", "setting": "[2]", "value": 0.668}, {"measurement": "glycan array binding signal (z-score)", "setting": "[3]", "value": 2.14}, {"measurement": "glycan array binding signal (z-score)", "setting": "[4]", "value": 0.361}, {"measurement": "glycan array binding signal (z-score)", "setting": "[5]", "value": -0.16}, {"measurement": "glycan array binding signal (z-score)", "setting": "[6]", "value": 0.811}, {"measurement": "glycan array binding signal (z-score)", "setting": "GlcNAc(b1-3)Man", "value": -0.28}, {"measurement": "glycan array binding signal (z-score)", "setting": "MurNAc(b1-4)GlcNAc", "value": -0.969}, {"measurement": "glycan array binding signal (z-score)", "setting": "[7]", "value": 0.39}, {"measurement": "glycan array binding signal (z-score)", "setting": "[8]", "value": -1.31}, {"measurement": "glycan array binding signal (z-score)", "setting": "[9]", "value": 2.28}, {"measurement": "glycan array binding signal (z-score)", "setting": "[10]", "value": 2.15}, {"measurement": "glycan array binding signal (z-score)", "setting": "[11]", "value": -0.747}, {"measurement": "glycan array binding signal (z-score)", "setting": "[12]", "value": 1.35}, {"measurement": "glycan array binding signal (z-score)", "setting": "[13]", "value": -0.335}, {"measurement": "glycan array binding signal (z-score)", "setting": "[14]", "value": 0.84}, {"measurement": "glycan array binding signal (z-score)", "setting": "[15]", "value": -0.54}, {"measurement": "glycan array binding signal (z-score)", "setting": "[16]", "value": 2.53}, {"measurement": "glycan array binding signal (z-score)", "setting": "[17]", "value": 0.323}, {"measurement": "glycan array binding signal (z-score)", "setting": "[18]", "value": -0.037}, {"measurement": "glycan array binding signal (z-score)", "setting": "[19]", "value": -0.655}]}
